# Source: PubChem BioAssay AID489025 (Southern Research Specialized Biocontainment Screening …, 2010)
# Out of some 2,300 compounds screened, about 790 (34%) were called active. The rule behind the calls is not given here. Some of the results follow. Measured potencies and affinities stand elsewhere.
# Experiment: THP-1 cell cytotoxicity, dose response, cytotoxicity control for non-replicating M. tuberculosis project (AID 489025)
# Details: THP-1 cell viability; series mostly up to 40 µM
row,Compound,outcome
1,COc1cc(C=O)ccc1OCCOCCOc1ccc(Cl)cc1,inactive
2,O=C1/C(=C\c2ccco2)SC(=S)N1c1ccc(O)cc1,inactive
3,CCOc1cc(C=O)cc(N=Nc2cccc([N+](=O)[O-])c2)c1O,inactive
4,O=C(Oc1ccccc1)c1cccc(COC(=O)c2cnccn2)c1,inactive
5,CCOC(=O)C1CSC(CC(=O)Nc2ccc(Cl)c(Cl)c2)C(=O)N1 (stereo not given),inactive
6,CC(C)(C)NC(=O)C(=O)NNC(=O)COc1ccc(Br)cc1,inactive
7,CC(/C=C/c1ccccc1)=N\NC(=O)c1ccc2c(c1)OCCO2,inactive
8,O=C(N/N=C\C=C\c1ccco1)c1cncc(Br)c1,inactive
9,CCC(=O)c1ccc(OC(=O)c2ccc(Br)o2)cc1,inactive
10,Cc1cc(C)n2[nH]c(=O)c(N=Nc3cccc(Cl)c3)c2n1,inactive
11,Clc1ccc2c(N3CCCC3)ccnc2c1,inactive
12,Cc1ccc2[nH]c(C)c(CCNC(=O)c3cc4cc([N+](=O)[O-])ccc4oc3=O)c2c1,inactive
13,CCc1ccc(OCCCC(=O)NCc2ccco2)cc1,inactive
14,CCCOC(=O)c1ccc(OC(=O)c2ccco2)cc1,inactive
15,O=C(COc1ccc([N+](=O)[O-])cc1)NNC(=O)c1cccs1,inactive
16,COc1ccc(OCCOC(=O)c2cccs2)cc1,inactive
17,Cc1cc2n(n1)SC(Nc1ccccc1)N2 (stereo not given),inactive
18,c1ccc2[nH]c(NC3=NCCC3)nc2c1,inactive
19,O=C(COC(=O)c1cc(Br)ccc1Cl)NC1CCCC1,inactive
20,COC(=O)COc1ccc2c(-c3cccc([N+](=O)[O-])c3)cc(=O)oc2c1,inactive
21,O=C(CN1CCC(NC(=O)c2cccc(F)c2)CC1)Nc1ccc(Br)cc1,inactive
22,NC(=O)C1(N2CCCCC2)CCN(C2CC(=O)N(CCc3ccccc3)C2=O)CC1 (stereo not given),inactive
23,c1ccc(OCc2nn3c(-c4ccccn4)nnc3s2)cc1,inactive
24,c1ccc(OCc2nnc3sc(-c4cccs4)nn23)cc1,inactive

row,Compound,outcome
1,CCOC(=O)Cn1cc(C#N)c2cccc(CC)c21,inactive
2,Cc1occc1C(=O)N/N=C/C(Br)=C\c1ccccc1,inactive
3,Cc1oc(=O)c(NC(=O)c2ccccc2)cc1C(=O)c1ccccc1,inactive
4,O=C(O)c1ccccc1-c1ccccc1C(=O)Nc1nc2ccccc2s1,inactive
5,O=C(COC(=O)c1cc(Br)ccc1O)Nc1ccc2c(c1)OCO2,inactive
6,O=C(COC(=O)c1ccc(O)cc1O)c1ccc2c(c1)OCO2,inactive
7,COc1ccc(OC(=O)c2cc3ccccc3o2)cc1,inactive
8,CCCC(O)(CCC)C(=O)NNc1ccc(C)cc1,inactive
9,O=c1[nH][nH]c(-c2ccccc2O)c1C(C[N+](=O)[O-])c1cccc(Cl)c1 (stereo not given),inactive
10,CC(C)[C@H]1CN=C2N(C[C@H](C)NC(=O)CCC3CCCCC3)[C@H](Cc3ccc(O)cc3)CN21,inactive
11,CCCC(=O)N1CCC(Cc2ccccc2)CC1,inactive
12,C[C@@H]1CN=C2N(CCNC(=O)CCC3CCCCC3)[C@H](Cc3ccc(O)cc3)CN21,inactive
13,O=C(CN1CCC(Cc2ccccc2)CC1)NC(=O)NC1CCCCC1,inactive
14,O=C(c1ccccc1)C1CN(Cc2ccccc2)CCC1(O)c1ccccc1 (stereo not given),inactive
15,CC(C)CNc1nc(=S)nc(N(C)C)[nH]1,inactive
16,O=C(COc1ccc(Br)cc1)Nc1ccc([N+](=O)[O-])cn1,inactive
17,COc1ccc(Cc2nnc(-c3ccccc3)o2)cc1,inactive
18,O=C(Nc1nccs1)c1sc2ccccc2c1Cl,inactive
19,CCn1nnc(NC(=O)c2sc3ccccc3c2Cl)n1,inactive
20,NC1CCN(c2c(F)cc3c(=O)c(C(=O)O)cn(C4CC4)c3c2Cl)C1 (stereo not given),inactive
21,Cc1ccc(NC(=O)COC(=O)C(NS(=O)(=O)c2ccc(Cl)cc2)C(C)O)cc1C (stereo not given),inactive
22,CCOCCOC(=O)c1ccc(NC(=O)C2COc3ccccc3O2)cc1 (stereo not given),inactive
23,CCc1ccccc1NC(=O)C1COc2ccccc2O1 (stereo not given),inactive
24,CCOC(=O)c1cc2cc3ccccc3cc2oc1=O,inactive

row,Compound,outcome
1,Cc1ccc2nc(CCc3nc4ccc(C)cc4[nH]3)[nH]c2c1,inactive
2,O=C(COC(=O)CC1CCCC1)Nc1ccc(Cl)cn1,inactive
3,CC(=O)c1ccc(OC(=O)c2ccc(-n3nc(C)cc3C)cc2)cc1,inactive
4,Cc1cc(C)n(-c2ccc(C(=O)Oc3ccc4c(c3)OCO4)cc2)n1,inactive
5,CCOC(=O)c1nn(-c2ccccc2)c2nc(Nc3ccccc3)cc(=O)n12,inactive
6,CCOc1ccc(OCC(=O)Nc2ccc(OC)cc2)cc1,inactive
7,O=C(OCc1c(Cl)cccc1Cl)c1ccccn1,inactive
8,CCCN1C(=O)S/C(=C\c2ccc(N3CCOCC3)o2)C1=O,inactive
9,C/C(=N\Nc1ccc(Cl)cc1)c1c(O)cc(C)oc1=O,inactive
10,COc1ccc2oc(=O)c(/C(C)=N/NC(=O)c3ccncc3)cc2c1,inactive
11,COc1cccc(C(=O)C2CCCN(CC3=Cc4cc(OC)ccc4OC3)C2)c1 (stereo not given),inactive
12,CCn1cc(C(=O)NC(C)C23CC4CC(CC(C4)C2)C3)cn1 (stereo not given),inactive
13,O=C(c1ccc(Cl)cc1)c1nnc(-c2ccncc2)o1,inactive
14,O=C(CCc1ccccc1F)N1CCN(c2ccccc2)CC1,inactive
15,Cc1ccc(S(=O)(=O)N2CCC(C(=O)OCc3ccccc3)CC2)cc1C,inactive
16,O=C(OCC(=O)N1CCN(c2ccccc2)CC1)c1ccc(Cl)cc1[N+](=O)[O-],inactive
17,O=C(OCC(=O)N1CCN(c2ccccc2)CC1)c1ccc2ccccc2n1,inactive
18,CC(NC(=O)COc1ccccc1F)C1CC2CCC1C2 (stereo not given),inactive
19,O=C(NCCc1ccccc1)c1nc(-c2cccs2)no1,inactive
20,COc1ccc(NC(=O)COc2ccccc2)cc1Cl,inactive
21,Cc1ccc(CNCc2cc(Cl)ccc2O)cc1,inactive
22,CCOC(=O)Nc1cccc(OCC(=O)Nc2ccccc2OC)c1,inactive
23,CC(Cc1ccccc1Sc1ccccc1)N(C)C (stereo not given),inactive
24,CCOc1ccccc1NC(=O)COn1nnc2ccc(Cl)cc21,inactive

row,Compound,outcome
1,CCOc1cccc2cc(C(=O)Nc3nccs3)c(=O)oc12,inactive
2,OC(C#CCN1CCOCC1)c1cccs1 (stereo not given),inactive
3,Cc1[nH]nc2c1C(c1ccc(OC(=O)c3ccco3)cc1)C(C#N)=C(N)O2 (stereo not given),inactive
4,CCOC(=O)CN1NC2(CCCC(C)C2)NC1=S (stereo not given),inactive
5,CCOC(=O)c1cc(-c2csc(COc3ccccc3Cl)n2)on1,inactive
6,COCCOC(=O)c1c(C)oc2ccc(OC(=O)c3ccco3)cc12,inactive
7,CC(=O)N1CCN(C(=O)CC2OC(=O)c3ccccc32)CC1 (stereo not given),inactive
8,COCCn1c(C)cc(C(=O)COC(=O)c2ccc(Br)o2)c1C,inactive
9,CCCN1C(=O)SC(CC(=O)Nc2ccccc2)C1=O (stereo not given),inactive
10,Nc1nnc(Sc2ncccc2[N+](=O)[O-])s1,inactive
11,CNc1nnc(Sc2ncccc2[N+](=O)[O-])s1,inactive
12,COc1ccc(OCCSc2nnc(Cc3cccc4ccccc34)n2N)cc1,inactive
13,O=C(c1ccccc1)n1c(=O)c(F)cn(COCCBr)c1=O,inactive
14,Cc1nnc(NC(=O)c2ccc3ccccc3c2)o1,inactive
15,O=C(Cn1cc([N+](=O)[O-])nc1[N+](=O)[O-])N1CCN(c2ccccc2)CC1,inactive
16,CCOC(=O)C(Nc1ccc2ccccc2c1)C(=O)OCC,inactive
17,COc1cccc(NC(=O)c2cc3ccccc3oc2=O)c1,inactive
18,O=c1oc2ccccc2c2c1nc(C(F)(F)F)n2-c1ccccc1,inactive
19,COC(=O)CN(C#N)c1nc(SC)nc(N(C)C)n1,inactive
20,Cc1ccc(N2NC(=O)/C(=C/C=C/c3ccco3)C2=O)cc1C,inactive
21,O=C(NC(=S)Nn1cnc2c(cnn2-c2ccccc2)c1=O)c1ccccc1,inactive
22,CCOC(=O)Cn1c2ccc(F)cc2c2nc(C)sc21,inactive
23,Cc1nnc(N/N=C/c2ccc(Br)cc2)n1N,inactive
24,Cc1ccccc1OCC(=O)OCC(=O)c1ccc[nH]1,inactive

row,Compound,outcome
1,CC1(CCc2ccc3c(c2)OCO3)NC(=O)c2ccccc2N1 (stereo not given),inactive
2,O=C(COc1ccc(Br)cc1)N/N=C1/SCC(=O)N1Cc1ccco1,inactive
3,CCc1nnc(N/N=C/c2c(F)cccc2Cl)n1N,inactive
4,O=C(N/N=C1\CCCc2c1[nH]c1ccc(Cl)cc21)c1ccncc1,inactive
5,Cc1ccsc1/C=N/NC(=O)c1ccncc1,inactive
6,COc1ccc(C(C)=O)cc1COC(=O)c1ccc2ccccc2n1,inactive
7,c1nc2n(n1)C1=C(CCCC1)C1(CCCCC1)N2,inactive
8,CC1CCN(S(=O)(=O)c2cccc(C(=O)Oc3ccc([N+](=O)[O-])cc3)c2)CC1,inactive
9,CCOc1ccc(NC(=O)c2nnn(CC(=O)Nc3ccccc3OC)c2N)cc1,inactive
10,CN(C)S(=O)(=O)c1ccc(C(=O)Oc2ccccc2)cc1,inactive
11,Cc1ccc(NC(=O)CN(C)CC(=O)Nc2ccc(F)c(Cl)c2)cc1,inactive
12,CCOC(=O)c1ccc(NC(=O)NS(=O)(=O)c2ccc(C)cc2)cc1,inactive
13,CC(C)C(=O)Nc1cccc(-c2nc3ccccc3c(=O)o2)c1,inactive
14,CCOC(=O)Cn1c(C)c(Br)c(=O)c2cccc(C)c21,inactive
15,CN(C)Cc1ccccc1Sc1ccc(Br)cc1,inactive
16,FC(F)(F)c1nc(SCc2ccc(Cl)cc2Cl)n[nH]1,inactive
17,Cc1ccccc1N1CCN(Cc2ccc([N+](=O)[O-])o2)CC1,inactive
18,COC(=O)COc1ccc(S(=O)(=O)N2CCN(c3ccccc3F)CC2)cc1,inactive
19,O=C(CN1CCCCC1)Nc1nnc(-c2ccc([N+](=O)[O-])cc2)s1,inactive
20,O=[N+]([O-])c1ccc(CN2CCN(c3ccccc3Cl)CC2)o1,inactive
21,Cc1cc2cc(CNC(=O)C3CCCC3)ccc2n1C,inactive
22,O=C(CN1CCN(c2ccccc2)CC1)Nc1nnc(-c2ccccc2)s1,inactive
23,Cc1ccc(CNC(=O)c2cnccn2)cc1,inactive
24,O=C(Oc1ccccc1)c1ccc(COC(=O)c2cnccn2)cc1,inactive
